Measured values: PubChem BioAssay AID2360 (The Scripps Research Institute Molecular Screening Center, 2010)
Out of some 1,900 compounds screened, about 85 (4%) were called active.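 The calls were made as follows: active = mean PP5 inhibition over triplicate wells above about 9.5% taken from the earlier PP1 screen (limit read from the data); inactive = the rest.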 The list is a sample of the results.

Each molecule was assayed against Serine/threonine-protein phosphatase 5 (Homo sapiens) (UniProt P53041) (assay: PP5 phosphatase inhibition by PP1 hits, confirmation, counter-screen for PP1 inhibitor project, biochemical, fluorescence, triplicate (AID 2360)). Conditions: purified PP5c, OMFP fluorescence; at 6.7 µM; stronger effect = higher value.
Serine/threonine-protein phosphatase 5 (Homo sapiens), sequence (P53041 whole entry, looked up): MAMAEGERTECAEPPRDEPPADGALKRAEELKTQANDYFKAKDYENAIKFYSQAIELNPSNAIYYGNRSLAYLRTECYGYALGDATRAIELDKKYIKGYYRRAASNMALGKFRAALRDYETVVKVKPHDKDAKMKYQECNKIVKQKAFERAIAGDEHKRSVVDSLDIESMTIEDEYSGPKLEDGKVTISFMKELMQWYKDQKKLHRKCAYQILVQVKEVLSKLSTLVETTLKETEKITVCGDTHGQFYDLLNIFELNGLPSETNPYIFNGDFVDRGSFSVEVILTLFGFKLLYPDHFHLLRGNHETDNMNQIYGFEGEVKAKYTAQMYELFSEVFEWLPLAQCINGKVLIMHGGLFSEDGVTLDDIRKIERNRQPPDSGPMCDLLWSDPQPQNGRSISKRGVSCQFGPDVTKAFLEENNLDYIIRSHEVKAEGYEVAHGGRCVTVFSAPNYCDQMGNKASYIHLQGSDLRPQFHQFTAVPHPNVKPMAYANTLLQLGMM
`O=C(Nc1nnc(-c2ccccc2)o1)c1cc(-c2cccs2)nc2ccccc12` was tested, and the inhibition was -6.61% (inactive).
For `CSc1ccc(/C=N\NC(=O)COc2ccc(Cl)cc2Br)cc1`, the inhibition was -2.43% (inactive).
With `CC(C)OC(=O)c1cc(NC(=O)C2C3CCC(O3)C2C(=O)O)cc(C(=O)OC(C)C)c1` (centres undefined) the inhibition was 9.52% (inactive).
With `Cc1ccc(-c2nn(-c3ccccc3)cc2/C=C2\SC(=S)N(CCCCCC(=O)O)C2=O)o1` the inhibition was 1.44% (inactive).
`O=[N+]([O-])c1ccccc1/C=N/n1c(COc2ccccc2)n[nH]c1=S` was tested, and the inhibition was -5.54% (inactive).
`O=C1C2N=NN(CC(=O)N3N=C(c4cccc5ccccc45)CC3c3ccccc3)C2C(=O)N1c1ccccc1` (centres undefined) was tested, and the inhibition was -0.31% (inactive).
In the case of `COCCN(CCOC)S(=O)(=O)c1ccc(C(=O)Nc2nc3c(s2)CCc2ccccc2-3)cc1`, the inhibition is reported as -4.16% (inactive).
In the case of `CCOc1ccc(NC(=O)c2ccc(NC(=O)COC(=O)c3ccc(NC(=O)CC#N)cc3)cc2)cc1`, the inhibition is reported as -3.12% (inactive).
With `Cc1ccc2nc(N3C(=O)C(O)=C(C(=O)c4ccco4)C3c3cccc(O)c3)sc2c1` (centres undefined) the inhibition was -0.83% (inactive).
With `CS(=O)(=O)c1ccc2c(c1)SC1=NC(=O)/C(=C/c3ccco3)C(=N)N12` the inhibition was -6.01% (inactive).
In the case of `CCCCn1c(SCc2ncc(-c3ccccc3)o2)nc2cc(S(N)(=O)=O)ccc21`, the inhibition is reported as -3.7% (inactive).
With `O=C(Nc1nc(-c2ccco2)c(-c2ccco2)s1)c1ccco1` the inhibition was 0.46% (inactive).
In the case of `CCOc1ccc(/C=C/C(=O)OCC(=O)c2ccccc2OC)cc1OC`, the inhibition is reported as -0.62% (inactive).
For `COc1ccc(C2C(C(C)=O)=C(O)C(=O)N2CCc2c[nH]c3ccccc23)cc1` (centres undefined), the inhibition was 1.2% (inactive).
With `Cc1ccc(-n2nc3ccc(NC(=O)/C=C/c4ccco4)cc3n2)cc1C` the inhibition was -6.55% (inactive).
In the case of `Oc1c(Cl)cc(Cl)c(Cl)c1Cc1c(O)c(Cl)cc(Cl)c1Cl`, the inhibition is reported as -0.37% (inactive).
`COc1ccc(NC(=O)C2C3CCC(O3)C2C(=O)O)cc1OC` (centres undefined) was tested, and the inhibition was 39.5% (active).
In the case of `Oc1ccc(C2Nc3cccc4cccc(c34)N2)cc1`, the inhibition is reported as 8.12% (inactive).
With `O=[N+]([O-])/C=C/c1ccc2c(ccn2Cc2ccccc2)c1` the inhibition was -1.11% (inactive).
In the case of `O=C1C(=O)N(CC2COc3ccccc3O2)c2ccccc21` (centres undefined), the inhibition is reported as -2.89% (inactive).
For `COc1cc(C2C(C(=O)c3ccc(C)o3)=C(O)C(=O)N2CCc2ccccc2)ccc1O` (centres undefined), the inhibition was 1.74% (inactive).
With `CCNS(=O)(=O)c1ccc(NC(=O)Nc2cccc(C(F)(F)F)c2)cc1` the inhibition was 7.24% (inactive).
With `Cc1nc(/N=C(\N)NC(=O)NC2CCCCC2)nc2ccccc12` the inhibition was -1.97% (inactive).
In the case of `CC(=O)c1ccc(N2CCN(S(=O)(=O)c3ccc4c(c3)CC(=O)N4C)CC2)cc1`, the inhibition is reported as 2.4% (inactive).
`N=c1n(Cc2ccc(Cl)cc2)c2ccccc2n1CC(O)c1ccco1` (centres undefined) was tested, and the inhibition was -3.3% (inactive).
In the case of `Cc1ccc(-c2cc(C(=O)Nc3nn[nH]n3)c3ccccc3n2)c(C)c1`, the inhibition is reported as -5.88% (inactive).
For `Cc1ccc2cc(CCNC(=O)c3c(-c4ccccc4Cl)noc3C)c(=O)[nH]c2c1`, the inhibition was -2.45% (inactive).
In the case of `Oc1c(C(c2ccccn2)N2CCOCC2)ccc2cccnc12` (centres undefined), the inhibition is reported as -0.03% (inactive).
In the case of `O=C(Nc1cccc(-c2nc3ccccc3[nH]2)c1)c1ccc(C(=O)Nc2cccc(-c3nc4ccccc4[nH]3)c2)cc1`, the inhibition is reported as -2.5% (inactive).
With `Cc1ccc(NC(=O)COc2ccc(/C=C3/NC(=O)NC3=O)cc2)cc1` the inhibition was -6.15% (inactive).
For `CN1CCN(CCCNC(=O)c2ccc(/C=C3\Oc4ccccc4N(Cc4ccc(Cl)cc4)C3=O)cc2)CC1`, the inhibition was 0.17% (inactive).
`C=CCn1c(=S)[nH]c2scc(-c3ccco3)c2c1=O` was tested, and the inhibition was 1.52% (inactive).
With `COc1ccc(-c2nn(-c3ccccc3)cc2/C=C\C(=O)Nc2ccc(C(=O)O)cc2)cc1` the inhibition was 5.85% (inactive).
For `C#CCOCCOCCOCCNc1nc(N2CCN(C(=O)CCCCCCCCCCNC(=O)[C@H]([C@@H](C)CC)n3cc(CCCCN=C(N)N)nn3)CC2)nc(N2CCN(C(=O)CCCCCCCCCCNC(=O)[C@H](CO)n3cc(CCCSC)nn3)CC2)n1`, the inhibition was 4.44% (inactive).
`O=C(N/N=C/c1cc([N+](=O)[O-])ccc1O)/C(=C\c1cccs1)NC(=O)c1ccccc1` was tested, and the inhibition was -3.51% (inactive).
With `O=C1c2cccc(OCC(=O)N3N=C(c4cccs4)CC3c3ccc(F)cc3)c2CCN1Cc1ccccc1` (centres undefined) the inhibition was -2.07% (inactive).
`Cc1nc2c(C(=O)NCc3ccc4c(c3)OCO4)c[nH]n2c(=O)c1Cc1ccccc1F` was tested, and the inhibition was 0.13% (inactive).
For `COc1ccc(-c2nn(-c3ccccc3)cc2/C=C2/SC(=S)N(CCCC(=O)O)C2=O)c(C)c1`, the inhibition was -0.32% (inactive).
With `Cc1ccc(Nc2nc(CSc3nnnn3-c3ccccc3)cc(=O)[nH]2)cc1` the inhibition was -0.66% (inactive).
